# High-throughput results as filed in PubChem BioAssay.
# RECQ1 helicase: qHTS Assay for Inhibitors of RecQ-Like Dna Helicase 1 (RECQ1); Potency, µM (highest dose often 57.3 µM), usual class: inhibitors; RECQ1 DNA unwinding, red fluorescence kinetic read; AID 2549, 2010; 240,000 compounds, 0.54% hits; note: nearly all actives have a fitted effect of over 30% in size
#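 RECQ1T1 50 nM; forked duplex (20 bp + 30-nt ss tails) 200 nM, ATP 2 mM final; pH 8.0, 2 mM MgCl2, 2.5 ug/ml poly(dI-dC); 15 min compound preincubation; discontinuous kinetic read over 2 h at RT.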
# BLM inh: qHTS Assay for Inhibitors of Bloom's syndrome helicase (BLM); recombinant BLM DNA unwinding, fluorescence dequenching; Potency, µM (series often up to 56.1 µM), hits mostly inhibitors; 350,000 compounds, 0.2% hits; AID 2528, 2010; note: nearly all actives have a fitted effect of over 35% in size
# APEX1 inh: qHTS Assay for Inhibitors of the Human Apurinic/apyrimidinic Endonuclease 1 (APE1) | recombinant APE1, TAMRA/BHQ-2 abasic DNA cleavage fluorescence | Potency, µM (doses to about 65.8 µM), usual class: inhibitors | 350,000 compounds, 0.35% hits; note: nearly all actives have a fitted effect of over 55% in size
#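 Activity was derived from the fluorescence gain between first and third kinetic reads (60 s intervals, ex 525/em 598 nm) after 50 nM THF-abasic TAMRA/BHQ-2 duplex was added to 0.75 nM APE1 preincubated 15 min with compound.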
# GCN5L2 inh: qHTS Assay for Inhibitors of GCN5L2. Histone acetyltransferase KAT2A (Homo sapiens), Q92830. GCN5L2 HAT assay, ThioGlo1 CoA-SH fluorescence. Potency, µM (highest dose often 58.9 µM), usual class: inhibitors. 390,000 compounds, 0.21% hits. AID 504327, 2011
#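 Titration-based screen in which CoA formation is detected via maleimide probe ThioGlo1 (50uM) turning fluorescent on thiol reaction; substrates H3(1-25) 75uM and acetyl-CoA 70uM, GCN5L2 20nM, 20 min incubation at room temperature.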
# FEN1 inh-1: qHTS Assay for the Inhibitors of Human Flap endonuclease 1 (FEN1). P39748. 390,000 compounds, 0.35% hits. AID 588795, 2011. Recombinant FEN1 flap cleavage, fluorescence, 15 min. Potency, µM (titrated, usually from 114 µM), hits mostly inhibitors; note: nearly all actives have a fitted effect of over 65% in size
#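 Nuclease activity of 10 nM FEN1 was measured after 15 min of room-temperature exposure to titrated compounds, by adding 50 nM flap substrate and reading plates at 0 and 15 min.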
# PI5P4Ka inh: qHTS for Inhibitors of phosphatidylinositol 5-phosphate 4-kinase (PI5P4K); Phosphatidylinositol 5-phosphate 4-kinase type-2 alpha (Homo sapiens), P48426; PI5P4Kalpha enzyme, ADP-Glo luminescence, 60 min; stronger effect = lower value; max response, %; 330,000 compounds, 1.2% hits; AID 652105, 2013; active = max response of -50% or lower; inconclusive = between -30% and -50%; inactive = -30% or higher; note: value at the top dose of about 77 µM
# Target sequence (P48426 whole entry, looked up): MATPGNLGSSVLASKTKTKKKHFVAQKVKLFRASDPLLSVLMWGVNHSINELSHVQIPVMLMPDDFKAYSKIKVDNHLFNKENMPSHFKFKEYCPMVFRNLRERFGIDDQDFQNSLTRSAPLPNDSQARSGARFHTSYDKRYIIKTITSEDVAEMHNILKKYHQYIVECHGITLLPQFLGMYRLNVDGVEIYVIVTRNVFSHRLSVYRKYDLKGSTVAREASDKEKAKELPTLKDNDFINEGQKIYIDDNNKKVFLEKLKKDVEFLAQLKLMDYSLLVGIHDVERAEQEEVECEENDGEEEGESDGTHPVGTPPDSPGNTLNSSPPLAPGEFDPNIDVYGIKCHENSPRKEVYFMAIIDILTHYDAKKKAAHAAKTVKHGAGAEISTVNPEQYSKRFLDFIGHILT
#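 Reactions run in 0.038 M HEPES pH 7.4, 0.28 mM EGTA, 0.1% CHAPS and 5% DMSO, with PI5P4Kalpha, substrate, compound and 5 microM ATP final, one hour at room temperature. Readout is ADP-Glo luminescence.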
# FEN1 inh-2: qHTS Assay for the Inhibitors of FEN1: Confirmatory Assay for Cherry-picked Compounds; shares compounds with FEN1 inh-1; FEN1 flap cleavage, TAMRA/BHQ2 fluorogenic DNA substrate; Potency, µM, usual class: inhibitors; 880 compounds, 79% hits; AID 720498, 2013; note: nearly all actives have a fitted effect of over 60% in size
# Hits are given with their value; . = inactive; ? = inconclusive; / = not tested or not shown; ! = repeats disagree. An excerpt weighted towards active compounds, which were near 1.5% of everything screened. Unless noted, calls come from the whole dose curve; as a rule, active = well fitted curve in the direction sought with a large enough effect; inconclusive = small, poorly fitted or top-dose-only effect, or another doubt; inactive = no such curve, though single readings can be large; an effect the other way counts as inactive or inconclusive.
SMILES,RECQ1 helicase,BLM inh,APEX1 inh,GCN5L2 inh,FEN1 inh-1,PI5P4Ka inh,FEN1 inh-2
COC(=O)c1nc(-c2ccc3c(n2)C(=O)C(N)=C(OC)C3=O)c(N)c(-c2ccc(OC)c(OC)c2O)c1C,.,.,?,.,15.8µM,.,37.9
CC(C)CCCC(C)C1CCC2C3CC(=O)[C@H]4CC(O)CC[C@]4(C)C3CC[C@@]12C (some centres not stated),.,.,.,.,/,/,/
Cc1ccc(N2C(=O)NC(=O)/C(=C\c3cc(C)n(-c4sc5c(c4C#N)CCCC5)c3C)C2=O)cc1,?,.,.,.,?,?,76
COc1ccc(CN2C(=O)CC(=O)NC2=S)cc1,.,?,.,.,.,?,/
COc1cc2c(cc1OC)-c1c3c(cc4c1[C@@H](C2)N(C)CC4)OCO3,.,.,.,.,2.5µM,.,34
Cc1ccc(C2N3CCCN23)cc1 (configuration not stated),.,.,.,.,.,.,/
O=C1NC(=O)N(Cc2ccc(F)cc2)C(=O)/C1=C\c1ccc([N+](=O)[O-])s1,31.6µM,.,?,?,25.1µM,-78.6,6.75
COC1C(C)OC(OC2CC(C)(O)Cc3cc4c(c(O)c32)C(=O)c2c(O)cc3c(c2C4=O)OC2OC3(C)C(O)C(N(C)C)C2O)C(OC)C1(C)OC (configuration not stated),/,/,/,/,15.8µM,.,4.78
CCCC[C@@H](C)[C@@H](OC(=O)C[C@@H](CC(=O)O)C(=O)O)[C@H](C[C@@H](C)CCCCCC[C@@H](O)C[C@H](O)[C@H](C)N)OC(=O)C[C@@H](CC(=O)O)C(=O)O,.,.,.,.,/,/,/
COc1ccc(N2C(=O)NC(=O)/C(=C\c3ccc([N+](=O)[O-])s3)C2=O)cc1,?,.,?,.,?,-63.3,9.53
CC[n+]1c(/C=C/C=C/c2ccc(N(C)C)cc2)sc2ccccc21,.,.,.,.,50µM,?,38
CC(C)C[C@H](NC(=O)[C@H](CC(C)C)NC(=O)[C@H](Cc1ccccc1)NC(=O)[C@@H](N)Cc1ccc(O)cc1)C(=O)N[C@@H](CCCN=C(N)N)C(=O)N[C@@H](CC(N)=O)C(=O)N1CCC[C@H]1C(=O)O,.,.,.,.,/,/,/
C=C1C/C(=C/C)C(=O)O[C@@H]2CCN3CC=C(COC(=O)[C@]1(C)O)[C@@H]23,?,.,?,/,.,/,/
CNC(=S)S,.,.,?,.,/,/,/
C[S@@](=O)CCCCN=C=S,.,.,?,.,/,/,/
CS(=O)c1ccc(-c2nc(-c3ccc(F)cc3)c(-c3ccncc3)[nH]2)cc1 (configuration not stated),.,.,.,.,/,/,/
COc1ccc(/C=C2/C(=O)N(Cc3ccco3)C(=O)N(C(C)C)C2=O)cc1,25.1µM,.,22.4µM,?,?,?,26.9
CCOc1ccc(N2C(=O)NC(=O)/C(=C\c3cc(OC)c(OC)cc3[N+](=O)[O-])C2=O)cc1,.,.,.,.,.,.,/
CCOc1cccc(N2C(=O)/C(=C/c3ccco3)C(=O)NC2=S)c1,/,28.2µM,10.6µM,?,22.4µM,-92.9,42.6
O=C(Cc1cc(=O)oc2cc(O)ccc12)NN=Cc1ccc(N(CCCl)CCCl)cc1,/,/,/,/,31.6µM,.,37.9
O=C(NN=Cc1ccc(N(CCCl)CCCl)cc1)c1cc(=O)[nH]c(=O)[nH]1,/,/,/,/,.,.,/
COc1ccc(/C=C2/C(=O)NC(=O)N(C3CCCCC3)C2=O)cc1CSc1ccccn1,.,.,.,?,/,/,/
Cc1o[nH]c(=O)c1CC(N)C(=O)O (configuration not stated),.,/,.,.,?,/,/
CN(C)[C@@H]1C(=O)C(C(N)=O)=C(O)[C@@]2(O)C(=O)C3=C(O)c4c(O)cccc4[C@@](C)(O)[C@H]3[C@H](O)[C@@H]12,11.2µM!,.,7.94µM!,28.2µM!,11.2µM!,-84.9,75.7
CCC[CH2][Sn]([Cl])([Cl])[Cl],.,/,.,/,/,/,/
SMILES,RECQ1 helicase,BLM inh,APEX1 inh,GCN5L2 inh,FEN1 inh-1,PI5P4Ka inh,FEN1 inh-2
CC(C)CS(=O)(=O)C1=NN2C(=N)/C(=C\c3ccc(OC(=O)c4ccco4)cc3)C(=O)N=C2S1,/,.,.,?,.,-84.0,?
CCN1C(=O)NC(=O)/C(=C/c2cc(C)n(-c3sc(C)c(C)c3C#N)c2C)C1=O,.,?,.,.,?,?,/
CC[n+]1c(-c2ccccc2)c2cc(N)ccc2c2ccc(N)cc21,32µM!,?,32µM!,?,13µM,.,17
O=C1NC(=S)NC(=O)C1=Cc1cccn1-c1ccc(O)cc1,.,.,?,?,35.5µM,-83.7,75.7
Cc1cc(/C=C2\C(=O)NC(=O)N(c3ccc(Br)cc3)C2=O)c(C)n1-c1cc(C(=O)O)cc(C(=O)O)c1,/,.,.,.,?,-77,?
O=C(Oc1ccc([N+](=O)[O-])cc1)N1CCN(/[N+]([O-])=N/Oc2ccc([N+](=O)[O-])cc2[N+](=O)[O-])CC1,/,/,/,/,.,/,/
O=C1NC(=O)N(CCc2ccc(F)cc2)C(=O)/C1=C/c1ccco1,28.2µM,.,10µM,28.2µM,?,-75.3,75.7
O=C(CN1CCCC2CCCCC21)c1ccc(I)cc1 (configuration not stated),/,/,/,/,.,/,/
Oc1cc2c(cc1O)[C@H]1c3ccccc3CN[C@H]1CC2,.,.,.,.,/,/,/
CN(C)[C@@H]1C(=O)C(C(N)=O)=C(O)[C@@]2(O)C(=O)C3=C(O)c4c(O)ccc(Cl)c4[C@@](C)(O)[C@H]3C[C@@H]12,/,.,.,.,?,.,/
O=C1NC(=O)N(c2cccc(Cl)c2)C(=O)/C1=C\c1ccc(Sc2nc3ccccc3[nH]2)o1,12.6µM,.,?,?,44.7µM,-74.4,?
O=C1NC(=S)N(c2ccccc2)C(=O)/C1=C/c1ccco1,/,22µM,17µM,?,8.9µM,-87,17
Oc1ccc2c3c1O[C@H]1c4c(c5ccccc5n4Cc4ccccc4)C[C@@]4(O)C(C2)N(CC2CC2)CC[C@]314,.,/,.,.,/,/,/
O=C1NC(=O)N(c2ccccc2)C(=O)/C1=C\c1ccccc1[N+](=O)[O-],.,.,.,.,.,?,/
